Results reported in the supplement of paper PMC13094657.
± gives the standard deviation of the averaged measurements.

Key:
[1] = tested on: MDA-MB-231; assay: cell viability relative to vehicle unstimulated control (fraction); higher = more viable cells; details: pre-treatment time: 18 h then 24 h IFNg/TNF
[2] = tested on: MDA-MB-231; assay: kynurenine production, fold change vs DMSO IFNg/TNF control; higher = more kynurenine produced (less inhibition); details: pre-treatment time: 18 h then 24 h IFNg/TNF
Outline: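 Fold change over cytokine-stimulated vehicle wells on the same plate is the measure used for kynurenine production, averaged across duplicate plates in the first screening round. MDA-MB-231 cells, seeded 24 h beforehand at 7 × 10^4/well in 96-well plates, were pre-treated 18 h with each natural product in 0.1% DMSO and stimulated 24 h at 37°C with IFNγ (1 U/ml) and TNF (6.25 ng/ml). Supernatants were read at 492 nm following trichloroacetic acid and p-dimethylaminobenzaldehyde treatment, against 0–100 μM standards.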
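Wherever cell viability relative to vehicle unstimulated control is given: viability of the cells left after supernatant collection, read with Deep Blue dye added for 4 h, as absorbance at 570 nm minus 600 nm.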

Structure (SMILES) | cell viability [1] | kynurenine production [2]
C[C@@H]1O[C@@H](O[C@H]2[C@H](O[C@H]3CC[C@]4(C)[C@H]5CC=C6[C@@H]7CC(C)(C)CC[C@]7(C(=O)O)CC[C@@]6(C)[C@]5(C)CC[C@H]4C3(C)C)OC[C@H](O[C@@H]3O[C@H](CO)[C@@H](O)[C@H](O)[C@H]3O)[C@@H]2O)[C@H](O)[C@H](O)[C@H]1O [Hederacolchiside A1] (compound dose: 10 uM) | 0.221 ± 0.013 | 0.396 ± 0.15
COC(=O)[C@@H]1C[C@@]23C4=C(CC[C@@H]5CN6C[C@@H](C)[C@@H](C[C@@H](OC(C)=O)[C@@]52COC(C)=O)[C@]63O)CC[C@@H]41 [Yuzurimine] (compound dose: 10 uM) | 1.04 ± 0.029 | 0.756 ± 0.07
C=C(C)[C@@H]1CC[C@]2(C)CC[C@]3(C)[C@H](CC[C@@H]4[C@@]5(C)CC[C@H](O)C(C)(C)[C@@H]5CC[C@]43C)[C@@H]12 [Lupeol] (compound dose: 2 uM) | 0.861 ± 0.041 | 0.921 ± 0.085
CC(=O)OC/C=C(\C)CCC=C(C)C [Geranyl acetate] (compound dose: 10 uM) | 1.01 ± 0.065 | 0.882 ± 0.039
CC(CCC(OC1OC(CO)C(O)C(O)C1OC1OC(CO)C(O)C(O)C1O)C(C)(C)O)C1CCC2(C)C3CC=C4C(CCC(OC5OC(COC6OC(CO)C(O)C(O)C6O)C(O)C(O)C5O)C4(C)C)C3(C)C(O)CC12C (configuration not stated) [Mogroside IV] (compound dose: 10 uM) | 0.996 ± 0.11 | 1.12 ± 0.23
CC(C)=CCC[C@](C)(O)[C@H]1CC[C@]2(C)[C@@H]1[C@H](O)C[C@@H]1[C@@]3(C)CC[C@H](O)C(C)(C)[C@@H]3[C@@H](O[C@@H]3O[C@H](CO)[C@@H](O)[C@H](O)[C@H]3O[C@@H]3O[C@@H](C)[C@H](O)[C@@H](O)[C@H]3O)C[C@]12C [Ginsenoside Rg2] (compound dose: 10 uM) | 1.01 ± 0.095 | 0.974 ± 0.061
